Source: PubChem
Hits are enriched below; roughly 2.4% of the tested compounds scored in any of these assays.
B2AR arrestin: recruits beta-arrestin to the human beta2-adrenergic receptor; P07550; beta-arrestin recruitment to beta2AR, cell-based reporter; Potency, µM (doses to about 46.1 µM), most hits filed as activators; hit rate 0.02% among 330,000; AID 492947; active = well fitted activation curve with a large enough effect; inconclusive = small, poorly fitted or top-dose-only effect; note: nearly all actives have a fitted effect of over 65% in size
Target sequence (P07550 whole entry, looked up): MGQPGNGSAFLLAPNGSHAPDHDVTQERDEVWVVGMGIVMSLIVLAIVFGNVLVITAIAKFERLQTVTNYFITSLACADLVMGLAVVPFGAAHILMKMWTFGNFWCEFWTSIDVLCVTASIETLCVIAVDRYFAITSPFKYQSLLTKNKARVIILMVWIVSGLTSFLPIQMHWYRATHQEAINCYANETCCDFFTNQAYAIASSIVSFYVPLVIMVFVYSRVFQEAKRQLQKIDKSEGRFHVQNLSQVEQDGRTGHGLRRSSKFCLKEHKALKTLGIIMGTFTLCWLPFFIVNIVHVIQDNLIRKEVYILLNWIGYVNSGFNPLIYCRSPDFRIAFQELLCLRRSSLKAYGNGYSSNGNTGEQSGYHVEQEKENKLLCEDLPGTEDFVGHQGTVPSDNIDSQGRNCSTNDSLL
D2 ag-1: activates the human D2 dopamine receptor | AID 624465 | DiscoveRx PathHunter D2 beta-arrestin, luminescence, 90 min; 100% = 57 uM dopamine signal | hit rate 0.084% among 360,000 | activation, % (concentration not given with the values) | P14416; in the data active = activation above about 40%; inconclusive = between about 15% and that limit
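DiscoveRx PathHunter D2 beta-arrestin cells (2,100/well) attached overnight, then compound-stimulated 90 min at 37 C in HBSS/10 mM HEPES/0.1% Tween-20 buffer; beta-galactosidase complementation read by luminescence after 1 h at ambient temperature. Dopamine 57 uM final (EC100) as control.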
D2 antag: antagonizes the human D2 dopamine receptor | HEK293 TREx D2 cells, calcium flux, dopamine EC80 | P14416 | inhibition, % at 10 µM | hit rate 2% among 340,000 | AID 485344; in the data active = inhibition above about 30%; inactive = below that, where a call was filed
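Cells plated overnight at 30 C with tetracycline; no-wash calcium dye, 30–90 min RT; 10 s baseline; compound pinned; 180 s read; EC80 dopamine added; another 180 s read.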
D2 PAM-1: positively modulates the human D2 dopamine receptor allosterically; P14416; HEK293 T-REx D2, calcium flux, EC20 dopamine potentiation; potentiation, % at 10 µM; hit rate 0.34% among 340,000; AID 485347;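 active = potentiation over 3 SD above the plate norm, cut at about 30% in these data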
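Potentiation of an EC20 dopamine calcium response is measured in a force-coupled, tetracycline-inducible Hek293 Trex D2 line. Compound-only kinetic reads over 180 s flag agonists before dopamine addition.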
D2 PAM-2: human D2 receptor positive allosteric modulation; DiscoveRx D2 beta-arrestin cells, luminescence, 90 min; 100% = 57 uM dopamine signal; potentiation, % (no concentration beside the values); hit rate 0.23% among 360,000; in the data active = potentiation above about 50%; inconclusive = mostly about 30% to 49%
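PathHunter D2 cells, attached overnight at 37 deg C, received compound in DMSO plus dopamine at EC20 (50 nM final) for 90 min at 37 deg C. Beta-arrestin recruitment was read as luminescence after 1 h with detection reagent at ambient temperature.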
D2 ag-2: agonists of human D2 dopamine receptor; hit rate 0.53% among 340,000; activation, % at 2 µM; AID 485358; HEK293 T-REx D2 cells, calcium flux agonist mode;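 active = activation over 3 SD above normal in the single-dose calcium agonist read, cut at about 30% in these data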
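In this primary screen, compounds producing a positive calcium signal within 180 s of addition to tetracycline-induced, force-coupled HEK293 Trex D2 cells are flagged; cells are dye-loaded with a no-wash calcium kit beforehand.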
Numbers stand for hits; – = inactive; ? = inconclusive; · = not tested or not shown; ! = repeats disagree.

SMILES	B2AR arrestin	D2 ag-1	D2 antag	D2 PAM-1	D2 PAM-2	D2 ag-2
O=c1cc(CSc2ccc(S(=O)(=O)N3CCCCC3)cn2)nc2sccn12	–	–	–	32.6	–	–
O=C(CN1C(=O)C(=O)c2ccccc21)c1ccccc1	–	–	–	–	–	–
Cc1cccc(-c2noc(-c3ccno3)n2)c1	–	–	–	–	–	–
CCc1cccc(NS(=O)(=O)c2c(C)[nH]c(=O)[nH]c2=O)c1	–	–	–	–	–	–
CC(C)C(=O)NC(=S)Nc1ccc(S(=O)(=O)Nc2nccs2)cc1	–	–	39	–	–	–
Cc1c(Cl)cccc1NC(=O)Cc1ccc([N+](=O)[O-])cc1	–	–	45	–	–	–
Fc1ccccc1N1CCN(C2CCCN(Cc3cccc(C(F)(F)F)c3)C2)CC1 (centres undefined)	–	–	55	–	–	–
O=C(CCN1CCN(c2ccccc2)CC1)c1ccc(Cl)cc1	–	–	–	–	–	33.1
O=C(O)c1cccc(N/N=C/c2sc(N3CCOCC3)nc2-c2ccccc2)c1	–	–	–	–	112.0	–
NC(=O)c1ccc(N2CCN(c3ccccc3O)CC2)c([N+](=O)[O-])c1	–	–	–	–	–	–
COc1ccccc1Nc1nn2c(=O)c3ccc(C(=O)N4CCCC(C)C4)cc3nc2s1 (centres undefined)	–	–	–	36.9!	–	–
Cc1ccc(C(=O)N/N=C\c2ccc(-c3ccc([N+](=O)[O-])cc3)o2)cn1	–	–	–	–	–	–
N#Cc1cc(Cl)c(N2CCOCC2)cc1C#N	–	–	–	–	–	–
COCCCNCCCCOc1ccccc1-c1ccccc1	–	–	89	–	–	–
O=C(CNc1ccccc1)N/N=C/c1ccc2c(c1)OCO2	–	–	37	–	–	–
COc1ccc(C(C(=O)NC2CCCCC2)N(C(=O)CCl)c2ccc(C)cc2)cc1 (centres undefined)	–	–	–	–	–	–
COc1ccc(/C=C(\NC(=O)c2ccc(OC)cc2)C(=O)NC(CCSC)C(=O)O)cc1 (centres undefined)	–	–	–	–	–	–
Cc1cc(O)c(C(c2ccccc2Cl)N2CCCCC2)c(=O)n1Cc1ccco1 (centres undefined)	·	·	·	–	·	–
CCCCn1c(SC(C)C(N)=O)nc2cc(C(=O)OC)ccc2c1=O (centres undefined)	–	–	–	–	–	–
CCOC(=O)C1CCCN(C(=O)c2cc(Cl)ccc2Cl)C1 (centres undefined)	–	–	31	–	–	–
Cc1ccc2oc3c(c(=O)c2c1)C(c1cccc(O)c1)N(Cc1ccccc1Cl)C3=O (centres undefined)	·	·	·	–	·	–
CCc1ccc(S(=O)(=O)c2cn(CC)c3cc(N4CCOCC4)c(F)cc3c2=O)cc1	·	·	·	–	·	–
Cc1ccc(Nc2c([N+](=O)[O-])c(=O)oc3ccccc23)cc1	–	–	31	–	–	–
CC(=O)/C(C[N+]1(C)CCCCC1)=N\O	–	–	44.1	·	–	–
O=C(N/N=C/c1cn[nH]c1-c1ccccc1)c1ccco1	–	–	–	–	–	–
SMILES	B2AR arrestin	D2 ag-1	D2 antag	D2 PAM-1	D2 PAM-2	D2 ag-2
CCC(Oc1ccc(C)cc1)C(=O)Nc1ccc(S(=O)(=O)Nc2nccs2)cc1 (centres undefined)	–	–	–	42	–	–
CC(=O)c1c(C)[nH]c(C(=O)Nc2nc(C)cs2)c1C	–	–	33	–	–	–
Cc1c(C)c2ccc(OCC(=O)Nc3ccccn3)cc2oc1=O	–	–	36	–	–	–
CCOC(=O)c1sc(NC(=O)Nc2ccc(Cl)cc2)cc1C	–	–	38	–	–	·
COc1ccc(CCC(=O)NNC(=O)Nc2cccc(Cl)c2)cc1	–	–	–	–	–	–
CC(C)CCNC(=O)Cc1ccc(Nc2nc(=S)[nH]c3ccccc23)cc1	–	–	–	–	–	–
